Assay results published in the supplement of paper PMC10849652.
The full data set covers some 8,800 targets. This sample favours those with a hit. About 0.5% of all pairs of compound and target were hits. Values without a mark were called inactive.

Columns and labels:
Experiment in all cases: log2 fold change, soluble protein after heating vs DMSO (PISA); higher = thermal stabilisation; K562 lysate, 10 uM; active = over 0.2 and 3.5 SD of the protein, either way, in both replicates (recomputed)
vemurafenib = compound: CCCS(=O)(=O)Nc1ccc(F)c(C(=O)c2c[nH]c3ncc(-c4ccc(Cl)cc4)cc23)c1F [vemurafenib]
In short: (§1)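 K562 pellets were dounce-homogenised in PBS pH 7.4 with 1 mM MgCl2, and the crude extract at 1 mg/mL protein was treated with 10 μM compound for 30 min. Aliquots were heated for 3 min across 48°C-58°C, pooled, and brought to 0.5% NP-40 at 4°C; soluble protein was the supernatant after 21,000xg for 90 min. Soluble protein was quantified by TMTpro 16plex LC-MS/MS with channel sums equalised, and reported as log2 fold change in thermal stability against DMSO controls, with values from duplicates.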

[1] = compound: CCCS(=O)(=O)Nc1ccc(F)c(C(=O)c2c[nH]c3ncc(Cl)cc23)c1F
In short: as §1

barasertib = compound: CCN(CCCOc1ccc2c(Nc3cc(CC(=O)Nc4cccc(F)c4)[nH]n3)ncnc2c1)CCOP(=O)(O)O [barasertib]
In short: as §1

[2] = compound: CC[C@@H]1C(=O)N(C)c2cnc(Nc3ccc(C(=O)NC4CCN(C)CC4)cc3OC)nc2N1C1CCCC1
In short: as §1

volasertib = compound: CC[C@@H]1C(=O)N(C)c2cnc(Nc3ccc(C(=O)N[C@H]4CC[C@H](N5CCN(CC6CC6)CC5)CC4)cc3OC)nc2N1C(C)C [volasertib]
In short: as §1

[3] = compound: CCn1c(C(=O)N(C2CC2)C2CC2)cc2c3c(ncn3C)c(Nc3cc(C)n(C)n3)nc21
In short: as §1

[4] = compound: CCn1cc(-c2ccnc3[nH]c(-c4cccc(CN(C)C)c4)cc23)c(-c2ccc(NC(=O)N(C)C)cc2)n1
In short: as §1

[5] = compound: CN1CCC(CNc2ccc3ncc(-c4cccc(OC(F)(F)F)c4)n3n2)CC1
In short: as §1

saracatinib = compound: CN1CCN(CCOc2cc(OC3CCOCC3)c3c(Nc4c(Cl)ccc5c4OCO5)ncnc3c2)CC1 [saracatinib]
In short: as §1

sotrastaurin = compound: CN1CCN(c2nc(C3=C(c4c[nH]c5ccccc45)C(=O)NC3=O)c3ccccc3n2)CC1 [sotrastaurin]
In short: as §1

alvocidib = compound: CN1CC[C@H](c2c(O)cc(O)c3c(=O)cc(-c4ccccc4Cl)oc23)[C@H](O)C1 [alvocidib]
In short: as §1

Tubastatin A = compound: CN1CCc2c(c3ccccc3n2Cc2ccc(C(=O)NO)cc2)C1 [Tubastatin A]
In short: as §1

[6] = compound: CNC(=O)C1=CC=CC=C1NC2=NC(=NC=C2Cl)NC3=C(C=C(C=C3)N4CCOCC4)OC
In short: as §1

defactinib = compound: CNC(=O)c1ccc(Nc2ncc(C(F)(F)F)c(NCc3nccnc3N(C)S(C)(=O)=O)n2)cc1 [defactinib]
In short: as §1

[7] = compound: CNc1nc(-c2ccc3c(N)n[nH]c3c2)cc(N2C[C@@H](C(=O)NC3CCCCC3)CC[C@H]2C)n1
In short: as §1

encorafenib = compound: COC(=O)N[C@@H](C)CNc1nccc(-c2cn(C(C)C)nc2-c2cc(Cl)cc(NS(C)(=O)=O)c2F)n1 [encorafenib]
In short: as §1

[8] = compound: COC(=O)[C@H](CCSC)NC(=O)C1=C(C=C(C=C1)NC[C@H](CS)N)C2=CC=CC=C2
In short: as §1

alisertib = compound: COc1cc(Nc2ncc3c(n2)-c2ccc(Cl)cc2C(c2c(F)cccc2OC)=NC3)ccc1C(=O)O [alisertib]
In short: as §1

[9] = compound: COc1cc2nc(-c3cc(F)ccc3O)nc(N[C@@H]3CNC[C@H]3C(C)(C)O)c2cc1OC
In short: as §1

gefitinib = compound: COc1cc2ncnc(Nc3ccc(F)c(Cl)c3)c2cc1OCCCN1CCOCC1 [gefitinib]
In short: as §1

UniProt Q14527, sequence (Q14527 whole entry, looked up): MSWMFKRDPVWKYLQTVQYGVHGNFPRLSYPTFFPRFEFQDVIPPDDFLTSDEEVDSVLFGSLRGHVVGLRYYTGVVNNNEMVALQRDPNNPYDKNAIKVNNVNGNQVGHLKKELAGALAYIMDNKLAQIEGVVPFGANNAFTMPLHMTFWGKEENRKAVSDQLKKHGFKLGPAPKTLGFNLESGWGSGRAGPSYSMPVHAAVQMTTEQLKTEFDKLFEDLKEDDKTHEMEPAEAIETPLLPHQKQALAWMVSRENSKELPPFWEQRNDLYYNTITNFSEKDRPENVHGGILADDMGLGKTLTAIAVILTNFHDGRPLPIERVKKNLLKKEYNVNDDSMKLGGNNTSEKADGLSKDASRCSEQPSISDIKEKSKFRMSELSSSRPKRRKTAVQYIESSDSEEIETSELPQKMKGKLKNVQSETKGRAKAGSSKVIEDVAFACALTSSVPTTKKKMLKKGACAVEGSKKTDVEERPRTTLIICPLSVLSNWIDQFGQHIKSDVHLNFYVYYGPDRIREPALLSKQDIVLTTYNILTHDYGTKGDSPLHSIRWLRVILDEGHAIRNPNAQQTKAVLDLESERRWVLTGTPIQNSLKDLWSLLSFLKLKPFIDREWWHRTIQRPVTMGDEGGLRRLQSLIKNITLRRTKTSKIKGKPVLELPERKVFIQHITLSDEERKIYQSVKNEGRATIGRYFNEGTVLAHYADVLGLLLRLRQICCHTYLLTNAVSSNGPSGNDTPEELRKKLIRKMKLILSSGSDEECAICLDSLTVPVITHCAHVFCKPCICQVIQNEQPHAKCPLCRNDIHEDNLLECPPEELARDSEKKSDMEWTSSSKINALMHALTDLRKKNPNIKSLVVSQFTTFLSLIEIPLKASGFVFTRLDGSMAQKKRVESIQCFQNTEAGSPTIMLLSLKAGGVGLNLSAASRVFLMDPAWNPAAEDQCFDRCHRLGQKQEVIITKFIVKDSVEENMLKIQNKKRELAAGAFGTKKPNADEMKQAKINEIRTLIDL
UniProt O15379, sequence (O15379 whole entry, looked up): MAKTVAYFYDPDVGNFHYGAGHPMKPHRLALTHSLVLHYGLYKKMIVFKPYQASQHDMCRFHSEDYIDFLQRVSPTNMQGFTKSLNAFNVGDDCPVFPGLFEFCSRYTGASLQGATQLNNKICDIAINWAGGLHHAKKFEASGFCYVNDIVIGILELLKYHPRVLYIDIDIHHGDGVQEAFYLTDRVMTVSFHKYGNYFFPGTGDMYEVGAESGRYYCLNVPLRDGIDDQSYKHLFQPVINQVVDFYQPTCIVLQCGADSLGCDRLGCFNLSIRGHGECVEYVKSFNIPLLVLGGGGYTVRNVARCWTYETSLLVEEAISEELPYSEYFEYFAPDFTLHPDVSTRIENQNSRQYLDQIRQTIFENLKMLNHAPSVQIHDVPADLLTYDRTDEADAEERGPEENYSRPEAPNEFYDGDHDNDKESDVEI
UniProt Q99714, sequence (Q99714 whole entry, looked up): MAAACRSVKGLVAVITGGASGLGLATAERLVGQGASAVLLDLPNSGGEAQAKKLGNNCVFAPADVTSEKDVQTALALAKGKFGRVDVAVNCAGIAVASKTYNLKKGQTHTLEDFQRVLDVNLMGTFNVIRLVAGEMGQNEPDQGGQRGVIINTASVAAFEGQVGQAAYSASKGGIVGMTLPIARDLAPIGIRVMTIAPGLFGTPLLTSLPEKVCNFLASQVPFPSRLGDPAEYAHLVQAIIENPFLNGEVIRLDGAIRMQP
UniProt Q9BVP2, sequence (Q9BVP2 whole entry, looked up): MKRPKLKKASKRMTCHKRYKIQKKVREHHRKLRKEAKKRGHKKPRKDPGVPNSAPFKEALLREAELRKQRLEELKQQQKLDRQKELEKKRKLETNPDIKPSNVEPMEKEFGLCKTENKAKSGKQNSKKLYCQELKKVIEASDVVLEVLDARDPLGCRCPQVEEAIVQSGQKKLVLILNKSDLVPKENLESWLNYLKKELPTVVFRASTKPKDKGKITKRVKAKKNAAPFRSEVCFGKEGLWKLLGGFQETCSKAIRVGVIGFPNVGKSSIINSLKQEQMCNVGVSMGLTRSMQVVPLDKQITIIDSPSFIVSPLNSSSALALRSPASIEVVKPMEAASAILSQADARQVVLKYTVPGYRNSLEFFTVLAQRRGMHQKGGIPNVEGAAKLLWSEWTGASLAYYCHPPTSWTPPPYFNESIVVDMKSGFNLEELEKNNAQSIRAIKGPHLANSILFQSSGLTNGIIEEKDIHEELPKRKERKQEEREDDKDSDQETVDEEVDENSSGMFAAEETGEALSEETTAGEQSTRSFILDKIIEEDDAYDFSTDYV
UniProt Q9H6K1, sequence (Q9H6K1 whole entry, looked up): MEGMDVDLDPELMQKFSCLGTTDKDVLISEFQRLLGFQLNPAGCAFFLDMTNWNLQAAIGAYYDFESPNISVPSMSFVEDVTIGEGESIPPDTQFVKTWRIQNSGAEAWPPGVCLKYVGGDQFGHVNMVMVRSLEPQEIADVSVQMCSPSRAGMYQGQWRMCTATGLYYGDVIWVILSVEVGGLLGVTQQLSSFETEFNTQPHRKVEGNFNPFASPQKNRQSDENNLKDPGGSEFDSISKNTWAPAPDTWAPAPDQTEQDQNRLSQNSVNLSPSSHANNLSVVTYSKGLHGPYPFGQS
UniProt Q8NEC7, sequence (Q8NEC7 whole entry, looked up): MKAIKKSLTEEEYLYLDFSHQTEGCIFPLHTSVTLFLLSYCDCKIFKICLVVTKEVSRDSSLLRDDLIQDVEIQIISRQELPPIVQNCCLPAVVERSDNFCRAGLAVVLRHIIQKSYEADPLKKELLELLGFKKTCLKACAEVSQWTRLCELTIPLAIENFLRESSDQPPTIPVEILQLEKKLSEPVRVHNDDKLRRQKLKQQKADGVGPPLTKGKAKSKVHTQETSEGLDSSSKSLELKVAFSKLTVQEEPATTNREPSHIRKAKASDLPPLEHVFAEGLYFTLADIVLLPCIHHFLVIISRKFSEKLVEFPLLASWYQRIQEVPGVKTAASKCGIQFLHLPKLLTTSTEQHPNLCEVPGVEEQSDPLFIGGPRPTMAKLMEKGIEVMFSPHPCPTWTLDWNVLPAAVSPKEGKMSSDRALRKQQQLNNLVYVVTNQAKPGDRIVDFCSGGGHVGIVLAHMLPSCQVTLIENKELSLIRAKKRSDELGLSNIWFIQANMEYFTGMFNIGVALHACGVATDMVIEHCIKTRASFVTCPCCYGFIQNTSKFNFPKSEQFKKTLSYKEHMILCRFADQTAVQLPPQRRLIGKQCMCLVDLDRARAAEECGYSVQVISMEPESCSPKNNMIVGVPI
UniProt Q5T447, sequence (Q5T447 whole entry, looked up): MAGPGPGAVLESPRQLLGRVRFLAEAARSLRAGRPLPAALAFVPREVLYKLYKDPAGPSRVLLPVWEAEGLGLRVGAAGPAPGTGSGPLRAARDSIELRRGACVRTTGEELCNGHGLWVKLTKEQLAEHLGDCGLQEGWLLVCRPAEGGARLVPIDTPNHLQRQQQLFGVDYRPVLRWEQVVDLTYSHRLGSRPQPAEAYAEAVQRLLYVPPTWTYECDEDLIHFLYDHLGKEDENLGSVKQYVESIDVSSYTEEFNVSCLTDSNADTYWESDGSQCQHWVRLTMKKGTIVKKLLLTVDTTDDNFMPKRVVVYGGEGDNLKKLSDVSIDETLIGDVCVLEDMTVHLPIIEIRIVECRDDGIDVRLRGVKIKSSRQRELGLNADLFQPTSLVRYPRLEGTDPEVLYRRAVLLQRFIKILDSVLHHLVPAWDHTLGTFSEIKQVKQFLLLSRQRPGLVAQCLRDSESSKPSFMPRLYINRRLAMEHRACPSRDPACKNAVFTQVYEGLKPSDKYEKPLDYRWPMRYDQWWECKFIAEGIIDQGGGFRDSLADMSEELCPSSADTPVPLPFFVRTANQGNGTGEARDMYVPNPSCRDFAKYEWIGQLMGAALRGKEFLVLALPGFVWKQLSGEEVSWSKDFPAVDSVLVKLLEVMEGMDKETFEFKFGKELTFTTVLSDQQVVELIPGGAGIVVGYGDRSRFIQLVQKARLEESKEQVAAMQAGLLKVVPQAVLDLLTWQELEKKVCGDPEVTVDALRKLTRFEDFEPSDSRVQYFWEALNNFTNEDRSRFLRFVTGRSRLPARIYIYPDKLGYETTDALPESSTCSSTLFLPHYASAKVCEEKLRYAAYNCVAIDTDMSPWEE
UniProt Q8IY47, sequence (Q8IY47 whole entry, looked up): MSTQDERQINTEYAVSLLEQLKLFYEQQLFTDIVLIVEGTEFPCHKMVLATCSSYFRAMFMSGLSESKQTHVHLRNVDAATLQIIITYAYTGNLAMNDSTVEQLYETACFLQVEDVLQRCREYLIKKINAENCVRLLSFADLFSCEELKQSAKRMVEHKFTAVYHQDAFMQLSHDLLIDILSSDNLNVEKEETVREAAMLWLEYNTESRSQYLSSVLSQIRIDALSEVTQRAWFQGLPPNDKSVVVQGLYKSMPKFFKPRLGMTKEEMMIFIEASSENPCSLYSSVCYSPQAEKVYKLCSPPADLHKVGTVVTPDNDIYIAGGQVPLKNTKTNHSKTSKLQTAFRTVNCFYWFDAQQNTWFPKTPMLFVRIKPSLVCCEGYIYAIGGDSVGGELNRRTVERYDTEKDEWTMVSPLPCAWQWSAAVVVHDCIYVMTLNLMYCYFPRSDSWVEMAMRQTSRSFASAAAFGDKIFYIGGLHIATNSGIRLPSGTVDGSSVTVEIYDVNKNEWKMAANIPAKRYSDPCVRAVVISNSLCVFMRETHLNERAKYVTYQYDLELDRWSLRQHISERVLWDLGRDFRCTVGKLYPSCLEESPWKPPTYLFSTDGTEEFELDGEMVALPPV
UniProt P09429, sequence (P09429 whole entry, looked up): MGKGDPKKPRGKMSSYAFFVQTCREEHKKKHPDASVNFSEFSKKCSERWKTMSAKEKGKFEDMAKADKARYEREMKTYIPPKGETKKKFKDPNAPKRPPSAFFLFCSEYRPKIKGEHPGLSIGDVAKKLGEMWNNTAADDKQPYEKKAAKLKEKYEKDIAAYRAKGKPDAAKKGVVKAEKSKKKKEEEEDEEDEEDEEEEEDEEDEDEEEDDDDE

Target	log2 fold change (vemurafenib)	log2 fold change [1]	log2 fold change (barasertib)	log2 fold change [2]	log2 fold change (volasertib)	log2 fold change [3]	log2 fold change [4]	log2 fold change [5]	log2 fold change (saracatinib)	log2 fold change (sotrastaurin)	log2 fold change (alvocidib)	log2 fold change (Tubastatin A)	log2 fold change [6]	log2 fold change (defactinib)	log2 fold change [7]	log2 fold change (encorafenib)	log2 fold change [8]	log2 fold change (alisertib)	log2 fold change [9]	log2 fold change (gefitinib)
HLTF (UniProt Q14527)	-0.008	-0.044	0.077	-0.002	-0.043	0.028	-0.024	0.073	0.004	0.017	-0.027	-0.083	-0.001	0.028	0.025	0.004	0.104	0.048	0.01	0.076
HSD17B10 (UniProt Q99714)	0.017	-0.016	-0.021	-0.006	-0.015	-0.022	-0.081	0.024	-0.022	-0.014	-0.02	-0.077	0.004	-0.029	0.05	-0.035	0.141	0.013	-0.009	-0.021
GLB1 (UniProt P16278)	-0.034	0.012	-0.029	0.02	-0.045	-0.017	-0.066	0.019	-0.032	0.043	-0.042	-0.032	0.005	0.006	0.055	-0.036	0.327 (active)	0.022	0.007	-0.015
ILRUN (UniProt Q9H6K1)	-0.012	0.048	0.06	-0.001	-0.058	-0.059	-0.109	0.067	0.024	-0.003	0.031	-0.059	0.047	-0.01	-0.004	0.052	-0.03	0.123	0.056	0.115
GSTCD (UniProt Q8NEC7)	0.028	0.057	-0.039	-0.018	-0.05	0.011	-0.055	-0.015	0.034	0.037	0.03	-0.13	0.055	-0.002	-0.013	0.052	0.138	-0.068	0.002	0
HDLBP, A0A024R4E5	0.008	0.024	-0.017	0.016	-0.04	0.011	-0.018	-0.008	-0.002	0.004	-0.004	-0.082	0.01	0.001	0.004	0.028	0.073	-0.005	0.003	0.003
HSPA8 (UniProt E9PK54)	-0.047	0.014	-0.113	-0.071	-0.056	0.08	-0.144	0.052	0.108	0.028	-0.047	0.036	-0.066	-0.041	-0.05	-0.025	-0.004	-0.016	0.016	-0.051
GMPS (UniProt P49915)	-0.006	-0.011	-0.008	-0.05	-0.046	-0.011	0.128	-0.047	0.014	-0.005	0.04	-0.065	-0.009	0.014	-0.025	-0.022	0.025	0.005	-0.003	-0.026
KBTBD2 (UniProt Q8IY47)	-0.035	0.006	0.022	-0.018	0.013	-0.181	-0.166	0.06	0.031	-0.03	-0.073	0.167	-0.009	-0.013	-0.036	0.018	-0.362 (active)	-0.053	-0.01	0.028
HECTD3 (UniProt Q5T447)	-0.046	0.007	-0.039	-0.022	-0.024	0.018	-0.004	-0.027	0.032	0.027	0.007	-0.047	0.02	0.045	-0.023	0.02	0.11	-0.015	0.002	0.014
GRB10 (UniProt Q13322)	0.001	0.051	0.054	-0.054	-0.103	0.012	-0.023	0.016	-0.082	0.028	-0.061	-0.226	0.015	0.003	0.02	0.065	0.01	0	-0.02	-0.043
HDAC3 (UniProt O15379)	0.035	0.026	-0.038	-0.023	-0.003	0.001	0.023	0.052	-0.04	-0.006	0.005	-0.039	0.013	-0.023	0.069	0.008	-0.057	0.02	-0.015	0.014
HMGB1 (UniProt P09429)	-0.01	-0.014	-0.013	0.102	0.035	-0.039	0.389 (active)	-0.184	-0.011	-0.075	0.126	0.059	0.01	0.074	0.046	-0.006	-0.09	-0.043	-0.025	-0.131
HDAC10 (UniProt Q969S8)	0.142	-0.093	0.009	-0.052	-0.056	-0.117	-0.026	0.02	-0.052	-0.069	0.033	0.49 (active)	-0.075	-0.135	-0.014	0.091	0.08	0.047	-0.006	0.165
GNL3 (UniProt Q9BVP2)	0.051	0.041	0.032	-0.078	0.004	-0.07	0.129	-0.066	0.004	0.013	0.023	0.008	0.055	-0.002	0.038	0.014	0.252 (active)	-0.006	0.033	-0.029
